Shown are actives, neighbours in structure and some others; about 4.8% of the full set was active somewhere.
DAX1 inh-1 – DAX1 (NR0B1) inhibitors, primary screen, cell-based, HEK293, Gal4-DAX1, luciferase luminescence; AID 504766, 2011; HEK293 Gal4-DAX1 luciferase reporter; Nuclear receptor subfamily 0 group B member 1 (Homo sapiens), P51843; hit rate 0.99% among 340,000; inhibition, % at 6.75 µM;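 active = inhibition above the mean over all tested compounds plus 3 SD, cut at about 4.2% in these data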;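 also: 0% = DAX1-transfected cells with DMSO and 100% = empty-vector control cells with DMSO; inhibition shows as a rise in luminescence from relieved DAX1 repression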
SMARCA2 activ – SMARCA2 (BRM) function activators, primary screen, cell-based, luminescence, high throughput. MG213 cells, MMTV-luciferase reporter, dexamethasone, overnight. activation, % at 9.1 µM. hit rate 1% among 370,000. AID 652017, 2013; in the data active = activation above about 7.8%;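 also: 0% = vehicle wells and 100% = reference activator wells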
hcDAF-12 act – H. contortus DAF-12 nuclear receptor activators, primary screen, cell-based, luminescence, HEK293, lit1-tk-luc reporter. hit rate 1.4% among 370,000. activation, % at 6.8 µM. HEK293 hcDAF-12 lit1-tk-luc reporter; 0% DMSO, 100% Δ7-dafachronic acid;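 active = activation above the mean of all tested compounds plus 3 SD, cut at about 5.5% in these data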;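 also: 100% = response to 3 µM Δ7-dafachronic acid high control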
hgDAF-12 ag – H. glycines DAF-12 receptor agonists, primary screen, cell-based, luminescence, HEK293, GAL4 fusion, UAS-luciferase; Nuclear hormone receptor DAF-12 (Heterodera glycines), GAL4 fusion; HEK293 GAL4-hgDAF12 UAS-luciferase reporter, agonist luminescence; normalized to butyrate control; activation, % at 6.8 µM; hit rate 1.8% among 370,000; AID 687014, 2013;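 active = activation above a cutoff set at the mean of all screened compounds plus 3 SD, cut at about 10% in these data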;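 also: 0% = DMSO wells and 100% = sodium butyrate wells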
DAX1 inh-2 – DAX1 (NR0B1) inhibitors on StAR promoter, primary screen, cell-based, luminescence, SF-1 (NR5A1), full-length DAX-1 | HEK293T StAR-luciferase reporter, SF-1/DAX-1 repression relief | inhibition, % at 6.8 µM | hit rate 1.1% among 370,000 | AID 652010, 2013;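 active = inhibition above the mean over all tested compounds plus 3 SD, cut at about 3.6% in these data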;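 also: 0% = DAX-1 cells with DMSO and 100% = cells lacking DAX-1 with DMSO; higher inhibition means more luminescence from relief of DAX-1 repression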
ssDAF12 agonist – S. stercoralis DAF-12 nuclear receptor activators, primary screen, cell-based, luminescence, HEK293, GRIP1 co-expression, lit1-tk-luc | Nuclear hormone receptor DAF-12 (Strongyloides stercoralis) | HEK293 ssDAF-12/GRIP1 lit1-tk-luc reporter; % of 3 µM dafachronic acid response | activation, % at 6.8 µM | hit rate 1% among 370,000 | AID 652126, 2013;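 active = activation above the mean over all tested compounds plus 3 SD, cut at about 0.9% in these data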;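 also: 0% = DMSO-only wells and 100% = 3 µM delta7-dafachronic acid wells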
DAX1 inh confirm – DAX1 (NR0B1) inhibitors relieving SF-1 repression, confirmation, cell-based, luminescence, HEK293T, full-length DAX-1, SF-1 activated StAR promoter | shares compounds with DAX1 inh-2 | HEK293T StAR-promoter luciferase reporter, SF-1/DAX-1 repression | inhibition, % at 6.8 µM | hit rate 87% among 2,400 | AID 652134, 2013;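 active = inhibition above the average of every tested compound plus 3 SD, cut at about 3.8% in these data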;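 also: 0% = DAX-1 cells with DMSO and 100% = no DAX-1 control cells with DMSO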
SF1 mutant ctr – StAR reporter signal changes without DAX1, counter-screen for DAX1 inhibitor project, cell-based, luminescence, AF-2 mutant SF-1, transactivation; shares compounds with DAX1 inh-2; HEK293 StAR-luciferase, SF-1 AF2 mutant; inhibition, % at 6.8 µM; hit rate 78% among 2,400;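 active = inhibition above the mean of all tested compounds plus 3 SD, cut at about 3% in these data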;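 also: 0% = DAX-1 transfected cells with DMSO and 100% = cells without DAX-1 with DMSO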
SMARCA2 act conf – SMARCA2 (BRM) function activators, confirmation, cell-based, luminescence, triplicate. shares compounds with SMARCA2 activ. MG213 cells, MMTV-luciferase with dexamethasone, overnight; MG213 cells expressing E1A, Rb sequestered; DMSO wells 0%, reference activator 100%. activation, % at 9.1 µM. hit rate 30% among 3,500. AID 652260, 2013;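 active = activation above its plate's cutoff, the mean activation of tested wells plus 3 SD, cut at about 7.9% in these data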
GAL4-VP16 Luc – GAL4-VP16 luciferase reporter activation, counter-screen for SMARCA2 (BRM) activator project, cell-based, pG5luc, luminescence, high throughput; shares compounds with SMARCA2 activ; HEK293 GAL4-VP16 pG5luc reporter; scaled: DMSO wells 0%, SAHA wells 100%; activation, % at 9.1 µM; hit rate 41% among 3,500; AID 686939, 2013;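 active = activation above the solvent-only control well mean plus 3 SD, averaged across control plates, cut at about 5.2% in these data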
LXR ag – LXR agonists, Gal4 luciferase reporter, confirmation, counter-screen for hcDAF-12 agonist project, cell-based, luminescence, HEK293, H. contortus campaign | shares compounds with hcDAF-12 act | HEK293 Gal4-LXR tk-luc reporter, 24 h; normalized: DMSO 0%, positive control 100% | activation, % at 6.8 µM | 3,400 tested, under 10 active | AID 743027, 2013;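 active = mean percent activation of the reporter above a cutoff set as the average over tested compounds plus their standard deviation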
Target sequence (P55055 whole entry, looked up, the tested form may be a part): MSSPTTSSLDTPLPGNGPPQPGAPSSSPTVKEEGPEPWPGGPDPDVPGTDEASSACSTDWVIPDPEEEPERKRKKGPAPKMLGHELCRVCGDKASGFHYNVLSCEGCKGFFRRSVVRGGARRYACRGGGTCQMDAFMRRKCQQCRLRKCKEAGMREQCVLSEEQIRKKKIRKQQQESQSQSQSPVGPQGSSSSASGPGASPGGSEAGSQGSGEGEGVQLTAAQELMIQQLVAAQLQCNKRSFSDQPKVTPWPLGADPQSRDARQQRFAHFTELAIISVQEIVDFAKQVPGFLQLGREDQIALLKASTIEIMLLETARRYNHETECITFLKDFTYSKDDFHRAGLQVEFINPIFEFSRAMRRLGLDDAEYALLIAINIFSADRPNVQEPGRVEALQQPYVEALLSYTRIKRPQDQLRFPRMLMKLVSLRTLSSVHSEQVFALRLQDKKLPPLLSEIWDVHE
hcDAF12 ag – H. contortus DAF-12 receptor agonists, confirmation, cell-based, luminescence, HEK293, lit1-tk-luc, triplicate; activation, % at 6.8 µM; shares compounds with hcDAF-12 act; hit rate 61% among 3,400; HEK293 hcDAF-12 lit1-tk-luc reporter; % of Δ7-dafachronic acid response;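 active = mean activation across triplicate tests above the threshold derived from the earlier primary screen, cut at about 5.5% in these data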;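 also: 0% = DMSO only wells and 100% = 3 µM Δ7-dafachronic acid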
Starred values were filed as active, the others as inactive; . = no result shown.

SMILES	DAX1 inh-1	SMARCA2 activ	hcDAF-12 act	hgDAF-12 ag	DAX1 inh-2	ssDAF12 agonist	DAX1 inh confirm	SF1 mutant ctr	LXR ag	hcDAF12 ag	others
O=c1oc2ccccc2cc1-c1nc2c(s1)CCCC2	0	6	10*	12*	5.0*	1	5.2*	-1	1	14*
O=c1[nH]c(COc2ccc(Cl)cc2Br)nc2ccccc12	2	4	8.7*	12*	7.1*	0	8.8*	8.9*	1	3
O=C(Nc1nc2ccccc2[nH]1)c1ccc(F)cc1	-2	3	8.0*	13*	5.3*	1.2*	14*	8.9*	1	5
C/C(=N\NC(=O)c1ccccc1)C1C2C=CC(C2)C1(C)C (centres undefined)	5.3*	5	8.3*	9	6.0*	1.9*	2	0	0	4
O=C(/C=C\Nc1ccccn1)c1ccccc1	-2	5	12*	9	5.3*	1	10.0*	1	1	9.7*
Cc1cc(C)c(C)c(S(=O)(=O)N2CCC(C(=O)N3CCCCCCC3)CC2)c1C	1	1	-1	-2	-2	-1	.	.	.	.
O=C1CCN(Cc2ccccc2)C=C1c1ccc(Cl)cc1	0	0	-2	1	-1	-1	.	.	.	.
Cc1cc(C)nc(Nc2nc(-c3ccccc3)cs2)n1	-2	4	22*	18*	4.5*	5.0*	20*	8.4*	3	37*
Oc1c(N=Nc2ccccc2)sc2ccccc12	3	5	18*	13*	5.5*	3.5*	19*	7.4*	2	18*
Cc1ccc(C2=NN(S(C)(=O)=O)C(c3ccc4c(c3)OCO4)C2)cc1 (centres undefined)	1	5	13*	21*	5.4*	0.9*	19*	9.0*	2	14*
CCN1CCCC1CNC(=O)Cn1nc(C)n2nc(-c3ccccc3)cc2c1=O (centres undefined)	-1	0	0	2	0	-1	.	.	.	.
Cc1cc(C)nc(SCCC(=O)Nc2ccccc2Cl)n1	1	0	-3	2	2	-2	.	.	.	.
CC(C)c1ccc(-n2cnn(-c3ncccc3[N+](=O)[O-])c2=O)cc1	1	3	22*	22*	6.8*	2.4*	20*	10*	2	14*
CC(=O)NNc1nc(-c2ccc(C)cc2)cs1	-1	-2	-1	0	0	-1	.	.	.	.
Cc1ccc(-c2cc3nc(C)cc(C)n3n2)cc1	1	5	17*	21*	4.5*	5.6*	11*	6.2*	2	18*
Cc1cc(NC(=O)CSc2nnnn2C2CCCC2)no1	0	1	0	1	0	-1	.	.	.	.
O=C(c1cc2c([nH]c1=O)CCCC2)N1CCc2c([nH]c3ccccc23)C1c1ccccc1F (centres undefined)	0	-3	2	0	0	1	.	.	.	.
Cc1c(C(=O)N/N=C/c2cccs2)nnn1-c1nonc1N	0	0	2	3	1	-1	.	.	.	.
Cc1ccc(OCc2cc(C(=O)NCCc3cccnc3)no2)cc1C	0	0	0	1	-1	-1	.	.	.	.
Cc1ccc(C#N)c(SCC(=O)Nc2nccs2)n1	0	14*	18*	20*	6.3*	3.0*	12*	6.6*	2	22*	SMARCA2 act conf=6;GAL4-VP16 Luc=4
O=C(Nc1ccon1)c1cnc2sccn2c1=O	0	2	3	3	0	-1	.	.	.	.
COc1ccccc1NC(CC(=O)c1ccccc1)C(=O)OCC(=O)c1ccc(F)cc1 (centres undefined)	1	10.0*	18*	18*	6.2*	2.7*	15*	6.6*	3	19*	SMARCA2 act conf=8.6*;GAL4-VP16 Luc=15*
CCOC(=O)[C@]12CCCC=C1N(Cc1ccccc1)C(=O)[C@H](CC(=O)NCCCCc1ccccc1)C2	.	2	-1	1	0	-1	.	.	.	.
Cc1ccccc1N=CC1=C(O)c2ccccc2C1=O	-3	1	15*	11*	5.5*	2.1*	5.8*	-1	1	8.3*
COc1cc(N/N=C/c2ccccc2O)ncn1	3	1	2	7	-1	0	.	.	.	.

High-throughput results from PubChem.
